Assay outcomes deposited in PubChem by Sanford-Burnham Center for Chemical Genomics.
Compounds with a hit are over-represented: about 6.3% of the library has one in this group of screens.
TIM10 inh – inhibits growth of TIM10 yeast strain | S. cerevisiae TIM10 strain growth, BacTiter-Glo luminescence, 24 h | inhibition, % at 10 µM | actives 1.4% (n = 330,000) | AID 463195;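 active = inhibition of 40% or more at the single tested concentration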;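 note: wild-type TIM10 isogenic control strain grown at permissive 25 °C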
tim10-1 inh – inhibits growth of tim10-1 mutant yeast; S. cerevisiae tim10-1 ts strain growth, BacTiter-Glo, 24 h; inhibition, % at 20 µM; actives 2.2% (n = 330,000);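 active = inhibition of at least 40%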;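 note: mutant grown at 25 °C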
MPTP block – inhibitors of mitochondrial permeability transition pore; isolated mouse mitochondria, Ca2+ swelling absorbance, 30 min; inhibition, % at 10 µM; actives 1.4% (n = 360,000); AID 602449;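 active = inhibition of 50% or more, scaled per plate between neutral and stimulator controls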
Mdm2-MdmX inh – disrupts the human Mdm2-MdmX interaction. O15151+Q00987. SaOS-2 split-luciferase Mdm2/MdmX complementation, luminescence. inhibition, % at 8 µM. actives 3% (n = 330,000);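 active = inhibition of at least 50% at 8 µM in the primary screen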
Target sequence (O15151 whole entry, looked up): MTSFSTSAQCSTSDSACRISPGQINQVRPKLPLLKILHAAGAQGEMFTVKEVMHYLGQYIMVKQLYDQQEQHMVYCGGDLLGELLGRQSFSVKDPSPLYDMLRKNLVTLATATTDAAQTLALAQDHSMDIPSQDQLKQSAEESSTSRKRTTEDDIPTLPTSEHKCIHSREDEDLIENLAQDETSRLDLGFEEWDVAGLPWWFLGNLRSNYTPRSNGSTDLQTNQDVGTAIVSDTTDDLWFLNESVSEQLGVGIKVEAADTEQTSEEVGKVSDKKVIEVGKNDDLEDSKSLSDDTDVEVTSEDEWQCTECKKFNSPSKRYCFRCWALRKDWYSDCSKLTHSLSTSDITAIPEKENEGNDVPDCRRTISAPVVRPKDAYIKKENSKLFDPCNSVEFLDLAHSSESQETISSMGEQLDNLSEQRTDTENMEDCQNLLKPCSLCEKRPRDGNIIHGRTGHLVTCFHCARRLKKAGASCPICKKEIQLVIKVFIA
Target sequence (Q00987 whole entry, looked up): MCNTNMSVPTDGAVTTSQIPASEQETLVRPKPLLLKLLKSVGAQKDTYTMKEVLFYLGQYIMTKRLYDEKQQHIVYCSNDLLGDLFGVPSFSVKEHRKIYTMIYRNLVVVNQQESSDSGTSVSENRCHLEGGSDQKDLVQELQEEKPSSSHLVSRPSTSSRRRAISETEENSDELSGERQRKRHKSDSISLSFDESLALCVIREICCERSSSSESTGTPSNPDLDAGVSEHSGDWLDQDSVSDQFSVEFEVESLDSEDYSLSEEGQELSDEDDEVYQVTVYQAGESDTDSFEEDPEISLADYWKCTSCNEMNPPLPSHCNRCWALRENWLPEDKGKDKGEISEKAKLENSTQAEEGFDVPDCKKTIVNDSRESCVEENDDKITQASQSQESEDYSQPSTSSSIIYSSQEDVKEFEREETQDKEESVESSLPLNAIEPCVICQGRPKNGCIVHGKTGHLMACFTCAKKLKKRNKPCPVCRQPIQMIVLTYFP
tim23-1 inh – inhibits growth of tim23-1 mutant yeast | S. cerevisiae tim23-1 growth, BacTiter-Glo luminescence, 24 h | inhibition, % at 20 µM | actives 1.3% (n = 330,000) | AID 463212;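 active = growth inhibition of the mutant yeast at or above 50%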;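 note: temperature-sensitive mutant grown at 25 °C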
Mdm2-MdmX conf – human Mdm2/MdmX binding inhibition, confirmed. shares compounds with Mdm2-MdmX inh. actives 55% (n = 10,000). AID 489028. luminescent assay. inhibition, % at 8 µM; in the data active = inhibition above about 40%
FLuc counter – inhibits full-length luciferase, flagging false Mdm2/MdmX hits; shares compounds with Mdm2-MdmX inh; SaOS-2 full-length luciferase counterscreen, luminescence; inhibition, % at 8 µM; actives 77% (n = 6,200); AID 504607;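 active = mean inhibition at 8 µM reaching about 37%, which flags the compound as non-specific, limit read from the data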;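 note: p53-null SaOS-2 cells with luciferase driven by a doxycycline-inducible promoter; compound on cells about two nights before reading with doxycycline added after day one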
A number is an active result; – = inactive; · = no result given.

SMILES	TIM10 inh	tim10-1 inh	MPTP block	Mdm2-MdmX inh	tim23-1 inh	Mdm2-MdmX conf	FLuc counter
CC(=O)Nc1sc(C)c(C)c1C(=O)OCC(=O)N(CC(C)C)c1c(N)n(Cc2ccccc2)c(=O)[nH]c1=O	–	–	–	100	–	–	·
CCn1c(=O)c(C(=O)NCCCO)c(O)c2ccccc21	–	–	–	79	–	41	58
CC[C@H]1CN2CCc3cc(OC)c(OC)cc3C2C[C@@H]1C[C@H]1NCCc2cc(OC)c(OC)cc21 (some centres undefined)	–	–	·	97	–	99	51
CCCS(=O)(=O)NC(=O)C1(C)CCN(C(=O)c2ccc3ccccc3n2)C1 (centres undefined)	·	·	–	·	·	·	·
CCCCN1C2=NC(c3ccccc3)CN2c2ccccc21 (centres undefined)	–	–	–	–	–	·	·
COc1ccc(-n2nnc3c(=O)n(CC(=O)Nc4ccc5c(c4)OCCO5)cnc32)cc1OC	–	–	–	80	–	–	·
COc1ccc(NC(=O)C2(C)CCN2CC2CCCCC2)cc1OC (centres undefined)	·	·	–	·	·	·	·
C(=N\Nc1nc2ccccc2[nH]1)/c1cccc2nccnc12	–	–	–	74	–	65	–
CN(C)c1ccc(C2CNC(c3ccc(Cl)c([N+](=O)[O-])c3)c3[nH]c4ccccc4c32)cc1 (centres undefined)	–	–	–	54.1	–	–	62.0
Cc1ccc(NC(=O)C2CCCN(c3ncnc4c3nc3n4CCCCC3)C2)nc1 (centres undefined)	–	–	–	–	–	·	·
CC1(Cc2ccc(OC(F)(F)F)cc2)C(=O)Nc2c(Cl)ccc(Cl)c21 (centres undefined)	·	·	–	·	·	·	·
CN1CCN(c2ccc(NC(=O)c3ccc(-c4ccc(Cl)cc4)o3)cc2)CC1	–	–	–	100	–	48	77
COc1cc(C(=O)N/N=C(\Cc2ncc[nH]2)c2ccccc2)cc(OC)c1OC	–	–	–	54	–	50	–
COCCCNc1nc2c(-c3ccc(Cl)cc3)nnn2c2ccccc12	–	–	–	–	–	·	·
O=C(Nc1ccc(-c2nc3ccccc3[nH]2)cc1)c1ccc2c(c1)OCO2	–	–	–	90	–	67	–
Cc1cccc(N2CCN(C(=O)c3cccc(N4CCCC4=O)c3)C(C)C2)c1 (centres undefined)	–	–	–	55	–	60	50
COc1cccc(-c2nnc3sc(-c4cccs4)nn23)c1	–	–	–	–	–	·	·
CC(=O)NC1=NN(C(C)=O)C(C)(c2ccccc2)S1 (centres undefined)	–	–	–	60	–	53	53
Cc1c(-c2ccccc2)oc2c(C(=O)N3CCN(c4ccc([N+](=O)[O-])cc4)CC3)cccc2c1=O	–	–	–	67	–	77	51
COc1cc(/C=C2\SC(=Nc3ccc(O)cc3)NC2=O)cc(OC)c1O	–	–	–	56	–	41	81
CCOc1ccc(-c2nc(N)ncc2Oc2cccc(OC)c2)c(O)c1	–	–	–	66	–	42	62
Cc1nc(SCC(=O)Nc2ccc(S(=O)(=O)N3CCOCC3)cc2)c2c(C)c(C)sc2n1	–	–	–	82	–	44	–
Cc1[nH]c2ccccc2c1/C=C/c1nc2ccccc2c(=O)n1-c1cccc([N+](=O)[O-])c1	–	–	–	69.6	–	–	·
CCc1nc2ccc(C(=O)Nc3cccc(NS(C)(=O)=O)c3)cn2c1N(C)Cc1nccn1C	·	·	–	·	·	·	·
N#Cc1cccc(C(=O)C(=O)N2CCN(C(=O)OCc3ccccc3)CC2)c1	·	·	–	·	·	·	·
SMILES	TIM10 inh	tim10-1 inh	MPTP block	Mdm2-MdmX inh	tim23-1 inh	Mdm2-MdmX conf	FLuc counter
Cc1ccc(S(=O)(=O)N2CCN(CC(=O)Nc3ccc(N4CCOCC4)cc3)CC2)cc1C	–	–	–	–	–	·	·
COc1ccc(Nc2oc(COc3ccccc3F)nc2C#N)cc1	–	–	–	–	–	·	·
COc1cccc(-c2cc(-c3cccnc3)c(C#N)c(N)n2)c1	–	–	–	–	–	·	·
Oc1[nH]c2ccccc2c1N=Nc1nc(Nc2ccccc2)nc(N2CCOCC2)n1	–	–	–	80	–	81	59
CCOc1ccc(-c2c(C(=O)N/N=C(\C)c3cccnc3)nnn2-c2nonc2N)cc1	–	–	–	64	–	–	·
O=C1c2ccccc2C(=O)c2[nH]c(=O)[nH]c21	–	–	–	69	–	44	48
COc1ccc([C@H]2CC(=O)C=C(c3cc(Br)ccc3OC)C2)cc1	–	–	–	50	–	44	47
COc1cc(Br)cc(/C=C/c2ccc3cccc(O)c3n2)c1OC	–	–	–	65	–	–	·
COc1ccc([N+](=O)[O-])cc1NC(=O)CSCc1ccccc1C	–	–	–	–	–	·	·
c1ccc(C2OCCN2c2ccccc2)cc1 (centres undefined)	·	·	–	·	·	·	·
Cc1[nH]n(-c2ccccc2)c(=O)c1N=Nc1ccccc1O	–	–	–	59	–	58	42
Cc1ccc(N2C(=NC(=O)c3ccccc3)SC3CS(=O)(=O)CC32)cc1 (centres undefined)	–	–	–	–	–	·	·
C=C1C(=O)N(C)CCC1C(CC)C(=O)OC (centres undefined)	·	·	–	·	·	·	·
COc1ccc(-c2cc3c(=O)n(CC(=O)NCc4ccc(C)cc4)ncn3n2)cc1	–	–	–	95	–	–	·
CCn1c(SCC(=O)Nc2cc(C)on2)nc2sc3c(c2c1=O)CCCC3	–	–	–	76	–	54	–
O=c1c(Cl)c(Cl)cnn1Cc1ccc(F)cc1	–	–	–	93	–	–	·
CCCCCC(=O)Nc1cccc(C2=NOC3(C2)C[C@@H](C(N)=O)N(C(=O)CC(c2ccccc2)c2ccccc2)C3)c1 (some centres undefined)	–	–	–	53.0	–	48.3	65.1
Cc1ccc(-c2csc3nc4c5ccccc5c(NCCCN(C)C)nn4c(=O)c23)cc1	–	–	–	100	–	50	64
O=C(Nc1ccc(O)c2c(=O)cc(-c3cccc(Cl)c3)oc12)c1ccccc1Cl	–	–	–	91	–	–	·
Cn1c(Cc2ccccc2)nc(=O)c2ccccc21	·	·	–	·	·	·	·
